The record followed here is PubChem BioAssay (NCATS).

Results filed as inconclusive are left out. Calls of active or inactive are those of the source. Unless noted, calls follow the shape of the dose curve; as a rule, active = well fitted curve in the direction sought with a large enough effect; inconclusive = small, poorly fitted or top-dose-only effect, or another doubt; inactive = no such curve, though single readings can be large; an effect the other way counts as inactive or inconclusive.

Assay [1] can be described thus: AP1 Signaling Pathway (AID 357; active = well fitted curve in either direction with a large enough effect, not every such curve was filed as active;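 also: ME-180 reporter cells stimulated with EGF at its EC50 level; % is scaled to controls: 0 for no effect and ±100 for the full control effect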). In a few lines:
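Read-out was the 460nm/530nm emission ratio (excitation 405nm) after CCF4 loading for 2.5 hours at room temperature. Cells carried an AP-1-driven beta-lactamase reporter, were stimulated with EC50 EGF plus compound for 5 hours, and AC50 values came from titrations.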

The nature of assay [2]: Stat Signaling Pathway (AID 446; active = well fitted curve in either direction with a large enough effect, not every such curve was filed as active;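 also: ME-180 cervical cancer cells given 40 pM IL-6 alongside compound; SIE-controlled beta-lactamase reporter measured as 460/530 nm FRET emission ratio; % is scaled to controls: 0 for no effect and ±100 for the full control effect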). A digest of the protocol: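 ME-180 cells carrying a SIE-driven beta-lactamase reporter are stimulated with 40 pM IL-6 for 5 h at 37C in the presence of compound. The 460/530 nm FRET substrate ratio is read after 2.5 h at RT. Data are normalised to 300 pM IL-6 and to 125 nM JAK inhibitor controls.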
For assay [3], the target named is Glucocorticoid receptor (Homo sapiens) (UniProt P04150). The assay can be described thus: GR-GFP Redistribution (AID 450;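 active = compounds whose dose series gives a full or clear partial fitted curve of increased nuclear translocation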; also: potency is read from the fitted curve at half-maximal effect). The following applies: U2OS GR-GFP nuclear translocation, laser cytometry, 2 h.
Assay [4] shares this target. The assay can be described thus: GR-EFC Redistribution (AID 451; calls by dose curve; also: potency is read from the fitted curve at half-maximal effect). The conditions noted are these: CHO-K1 GR-EFC translocation, beta-gal luminescence, 2 h. A digest of the protocol: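 CHO-K1 cells stably expressing nuclear-localized β-gal enzyme acceptor and GR fused C-terminally to the enzyme donor fragment; ligand-driven nuclear translocation restores β-gal by complementation. Compounds titrated up to 46 uM final, 2 h at 37 °C; luminescence read.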

For assay [5], the target named is Mitogen-activated protein kinase 10 (Mus musculus) (UniProt Q61831). Description: JNK3 AlphaScreen Assay (AID 530; active = well fitted curve in either direction with a large enough effect, not every such curve was filed as active;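 also: kinase came from lysate of stimulated human HepG2 cells; signal reports phosphorylation of biotinylated GST-cJun 1-79 at Ser73 with 10 µM ATP; % is scaled to controls: 0 for no effect and ±100 for the full control effect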). In a few lines:
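JNK3 came from HepG2 lysates pre-activated with IL-1beta and TNF-alpha and phosphorylated biotinylated GST-cJun (1-79) at 10 uM ATP, pH 7.6, room temperature. Compounds were titrated. AlphaScreen signal used anti-phospho-cJun (Ser73) antibody.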
(In general: Alpha assays give light when donor and acceptor beads are brought close together.)

Assay [6] addresses 3',5'-cyclic-AMP phosphodiesterase 4B (Homo sapiens) (UniProt Q07343). Description: qHTS Assay for Inhibitors of PDE-IV (AID 607; active = well fitted activation curve with a large enough effect in the main read-out, with a control signal flat, not every such curve was filed as active; also: % of control where 0% means no effect). A digest of the protocol:
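HEK293 ACTOne cells with CNG channel (1000/well), endogenous PDE4; membrane potential dye, compounds up to 22.9 uM final. Fluorescence Ex 535/Em 590; RO 20-1724 (100 uM final) as reference.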
(In general: qHTS replaces the single test concentration by a dilution series.)

A short description of assay [7]: qHTS Assay for Lipid Storage Modulators (AID 1519; calls by dose curve). The following applies: Drosophila S3 cells, BODIPY lipid droplet/cell ratio, laser cytometry, cells loaded with oleic acid; for activity change, negative = inhibition: at 25.7 µM (top of the series). In a few lines:
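Cells seeded at 5,000 per well were treated with compounds over a concentration series and loaded with oleic acid (400 uM, as added). Lipid droplet fluorescence (488 nm excitation, 500-530 nm channel) was read by laser-scanning cytometry and normalized to 20 uM Triacsin C.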

Assay [8] concerns the target ATP-dependent 6-phosphofructokinase (Trypanosoma brucei brucei) (UniProt O15648). The assay can be described thus: qHTS Assay to Find Inhibitors of T. brucei phosphofructokinase: hit validation (AID 492961).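 Also: luminescence reports ADP formed as PFK phosphorylates fructose-6-phosphate with ATP; % is scaled to controls: 0 for no effect and ±100 for the full control effect.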 A digest of the protocol:
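PFK 1.25 nM, F6P 0.5 mM, ATP 0.1 mM, MgCl2 5 mM, 0.1 M TEA pH 8.0, Tween20 0.01%, BSA 0.1%; 45 min RT. ADP-Glo two-step detection, luminescence. qHTS titration; curve fitting with curve-class categorization.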

The target of assay [9] is Luciferin 4-monooxygenase (Photinus pyralis) (UniProt P08659). The assay can be described thus: Biochemical firefly luciferase enzyme assay for NPC (AID 624030).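 Also: purified P. pyralis luciferase at 10 nM with luciferin and ATP substrate; 0% = DMSO and -100% = full luciferase inhibition by PTC124 control; nearly all actives have a fitted effect of over 70% in size.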 A digest of the protocol:
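Counter-screen for direct inhibition of the luciferase enzyme by approved-drug library compounds, run at 10 nM enzyme in 50 mM Tris acetate (final). Luminescence was read within 5 min of enzyme-buffer addition and normalized to PTC124 versus DMSO (0%).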

Assay [10] is described as follows: qHTS profiling for inhibitors of Plasmodium falciparum proliferation (AID 504749).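 Also: 0% = DMSO vehicle and full inhibition = artemisinin control; nearly all actives have a fitted effect of over 60% in size.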 The conditions noted are these: P. falciparum in erythrocytes, SYBR Green DNA, 72 h, at 12.8 µM (top of the series). In a few lines:
(§1)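 P. falciparum-infected erythrocytes (0.3% parasitemia, 2.5% hematocrit final) were exposed to compounds for 72 h at 37 C in 5% CO2, then lysed with SYBR Green buffer overnight at room temperature; parasite DNA fluorescence was normalized to artemisinin and DMSO controls.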

For assay [11], the system named is C2A. The description is as above. The following applies: P. falciparum in erythrocytes, SYBR Green DNA, 72 h; series mostly up to 12.8 µM. A digest of the protocol: as §1
In assay [12] the test system is CP217. The description is as above. The following applies: P. falciparum in erythrocytes, SYBR Green DNA, 72 h; series mostly up to 12.8 µM. A digest of the protocol:
as §1

Assay [13] has as its system CP238. Described as above. The following applies: P. falciparum in erythrocytes, SYBR Green DNA, 72 h; series mostly up to 12.8 µM. A digest of the protocol:
as §1

Assay [14] deals with CP250. The assay is described as above. The conditions noted are these: P. falciparum in erythrocytes, SYBR Green DNA, 72 h; series mostly up to 12.8 µM. A digest of the protocol:
as §1

Assay [15] concerns CP252. The description is as above. The following applies: P. falciparum in erythrocytes, SYBR Green DNA, 72 h; series mostly up to 12.8 µM. A digest of the protocol: as §1
For assay [16], the system named is FAB9. The description is as above. The following applies: P. falciparum in erythrocytes, SYBR Green DNA, 72 h; series mostly up to 12.8 µM. A digest of the protocol: as §1
In assay [17] the test system is HB3. Described as above. The conditions noted are these: P. falciparum in erythrocytes, SYBR Green DNA, 72 h; series mostly up to 12.8 µM. A digest of the protocol:
as §1

For assay [18], the system named is SC27B. The description is as above. The following applies: P. falciparum in erythrocytes, SYBR Green DNA, 72 h; series mostly up to 12.8 µM. A digest of the protocol:
as §1

Assay [19] is described as follows: NFAT Signaling Pathway (AID 444; active = well fitted curve in either direction with a large enough effect, not every such curve was filed as active). The following applies: Jurkat NFAT-bla M1, carbachol, beta-lactamase ratio, 5 h; at 17.2 µM (top of the series) unless noted. A digest of the protocol:
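Jurkat cells carrying an NFAT-driven β-lactamase reporter and co-transfected muscarinic M1 receptor were treated with compound plus carbachol (1 uM final, an EC50 level) for 5 h at 37 °C. CCF4 loading followed for 1 h at RT; 460/530 nm ratio gave %activity.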

In assay [20] the target is Ubiquitin carboxyl-terminal hydrolase 1 (Homo sapiens) (UniProt O94782). The assay can be described thus: Inhibitors of USP1/UAF1: Pilot qHTS (AID 504865).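 Also: rhodamine fluorescence freed from ubiquitin-rhodamine substrate followed over time; top concentration of the series differs between compounds; % is scaled to controls: 0 for no effect and ±100 for the full control effect; nearly all actives have a fitted effect of over 35% in size.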 In a few lines:
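USP1/UAF1 complex at 1 nM preincubated 15 min at room temperature with compound, then Ub-Rho substrate added at 150 nM final. Fluorescence (480/540 nm) read kinetically in 50 mM HEPES pH 7.8, 0.5 mM EDTA, 1 mM TCEP, 0.1 mg/ml BSA, 0.01% Tween-20.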

[21] abbreviates: measured here: cell count channel max response.
The mark [22] stands for this setting: measured here: lipid channel max response.

Sequence of 3',5'-cyclic-AMP phosphodiesterase 4B (Homo sapiens) (Q07343 whole entry, looked up): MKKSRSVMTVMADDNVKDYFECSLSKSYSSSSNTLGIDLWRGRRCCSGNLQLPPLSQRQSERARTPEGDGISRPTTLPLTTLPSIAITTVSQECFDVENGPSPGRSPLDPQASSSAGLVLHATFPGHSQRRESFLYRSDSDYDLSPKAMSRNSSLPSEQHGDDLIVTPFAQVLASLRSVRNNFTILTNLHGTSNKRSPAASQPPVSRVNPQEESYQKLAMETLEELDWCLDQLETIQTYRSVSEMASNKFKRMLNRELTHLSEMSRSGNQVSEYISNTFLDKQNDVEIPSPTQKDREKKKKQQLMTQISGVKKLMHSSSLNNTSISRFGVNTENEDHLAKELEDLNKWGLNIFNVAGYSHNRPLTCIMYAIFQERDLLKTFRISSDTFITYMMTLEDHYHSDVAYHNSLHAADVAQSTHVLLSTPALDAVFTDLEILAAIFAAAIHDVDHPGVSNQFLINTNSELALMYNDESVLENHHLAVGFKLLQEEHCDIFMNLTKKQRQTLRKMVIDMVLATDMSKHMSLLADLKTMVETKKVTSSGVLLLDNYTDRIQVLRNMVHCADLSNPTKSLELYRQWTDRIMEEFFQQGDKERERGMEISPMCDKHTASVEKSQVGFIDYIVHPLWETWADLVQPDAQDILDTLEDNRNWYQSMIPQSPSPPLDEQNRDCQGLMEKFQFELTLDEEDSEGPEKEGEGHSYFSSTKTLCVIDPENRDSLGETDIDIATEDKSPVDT
Sequence of Luciferin 4-monooxygenase (Photinus pyralis) (P08659 whole entry, looked up): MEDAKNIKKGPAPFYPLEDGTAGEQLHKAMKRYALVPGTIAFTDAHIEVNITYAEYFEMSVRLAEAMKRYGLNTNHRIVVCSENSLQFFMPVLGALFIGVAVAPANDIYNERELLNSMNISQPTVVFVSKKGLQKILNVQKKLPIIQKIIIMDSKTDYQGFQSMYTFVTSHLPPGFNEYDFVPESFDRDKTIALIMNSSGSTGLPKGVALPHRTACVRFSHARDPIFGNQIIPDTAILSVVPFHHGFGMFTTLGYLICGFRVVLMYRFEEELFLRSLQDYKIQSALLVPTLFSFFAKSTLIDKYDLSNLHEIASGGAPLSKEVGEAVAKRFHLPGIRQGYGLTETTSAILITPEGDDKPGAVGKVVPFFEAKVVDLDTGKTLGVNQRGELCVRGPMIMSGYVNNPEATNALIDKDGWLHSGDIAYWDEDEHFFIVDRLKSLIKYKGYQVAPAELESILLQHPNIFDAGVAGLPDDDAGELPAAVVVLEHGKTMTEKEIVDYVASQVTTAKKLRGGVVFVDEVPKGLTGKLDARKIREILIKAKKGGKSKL
Sequence of Glucocorticoid receptor (Homo sapiens) (P04150 whole entry, looked up, the tested form may be a part): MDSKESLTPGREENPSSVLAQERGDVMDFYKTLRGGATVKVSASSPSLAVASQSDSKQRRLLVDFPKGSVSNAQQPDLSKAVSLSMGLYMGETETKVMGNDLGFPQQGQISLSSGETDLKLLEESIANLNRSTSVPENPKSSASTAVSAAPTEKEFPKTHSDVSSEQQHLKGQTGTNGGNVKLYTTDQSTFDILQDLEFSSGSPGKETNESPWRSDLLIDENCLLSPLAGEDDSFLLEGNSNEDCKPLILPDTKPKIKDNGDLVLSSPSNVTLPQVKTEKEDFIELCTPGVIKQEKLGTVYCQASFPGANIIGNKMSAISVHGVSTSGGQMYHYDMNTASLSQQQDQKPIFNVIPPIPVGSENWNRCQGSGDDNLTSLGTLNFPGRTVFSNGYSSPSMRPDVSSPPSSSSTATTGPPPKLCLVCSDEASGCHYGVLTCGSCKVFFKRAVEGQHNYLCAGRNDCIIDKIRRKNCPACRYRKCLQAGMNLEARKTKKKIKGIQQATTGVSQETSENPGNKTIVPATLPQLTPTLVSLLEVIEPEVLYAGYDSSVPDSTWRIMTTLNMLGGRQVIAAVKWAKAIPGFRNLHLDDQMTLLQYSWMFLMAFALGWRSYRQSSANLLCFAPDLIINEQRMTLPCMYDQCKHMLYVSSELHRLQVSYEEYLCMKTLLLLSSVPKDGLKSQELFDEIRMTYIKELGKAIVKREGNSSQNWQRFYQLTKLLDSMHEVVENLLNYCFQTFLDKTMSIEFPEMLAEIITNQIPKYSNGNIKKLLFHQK
Sequence of ATP-dependent 6-phosphofructokinase (Trypanosoma brucei brucei) (O15648 whole entry, looked up): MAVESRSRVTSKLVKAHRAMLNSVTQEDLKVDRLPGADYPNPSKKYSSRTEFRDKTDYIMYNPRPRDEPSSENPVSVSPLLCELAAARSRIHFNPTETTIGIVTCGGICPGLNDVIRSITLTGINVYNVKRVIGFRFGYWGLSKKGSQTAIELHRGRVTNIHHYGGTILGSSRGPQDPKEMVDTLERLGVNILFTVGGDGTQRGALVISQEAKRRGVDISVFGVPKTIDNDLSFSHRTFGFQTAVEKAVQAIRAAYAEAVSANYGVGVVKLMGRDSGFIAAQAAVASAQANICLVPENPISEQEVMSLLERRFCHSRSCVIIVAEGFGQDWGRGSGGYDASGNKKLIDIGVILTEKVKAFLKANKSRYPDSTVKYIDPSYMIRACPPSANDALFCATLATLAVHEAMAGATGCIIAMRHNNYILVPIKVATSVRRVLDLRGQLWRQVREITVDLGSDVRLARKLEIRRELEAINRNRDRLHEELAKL
Sequence of Ubiquitin carboxyl-terminal hydrolase 1 (Homo sapiens) (O94782 whole entry, looked up): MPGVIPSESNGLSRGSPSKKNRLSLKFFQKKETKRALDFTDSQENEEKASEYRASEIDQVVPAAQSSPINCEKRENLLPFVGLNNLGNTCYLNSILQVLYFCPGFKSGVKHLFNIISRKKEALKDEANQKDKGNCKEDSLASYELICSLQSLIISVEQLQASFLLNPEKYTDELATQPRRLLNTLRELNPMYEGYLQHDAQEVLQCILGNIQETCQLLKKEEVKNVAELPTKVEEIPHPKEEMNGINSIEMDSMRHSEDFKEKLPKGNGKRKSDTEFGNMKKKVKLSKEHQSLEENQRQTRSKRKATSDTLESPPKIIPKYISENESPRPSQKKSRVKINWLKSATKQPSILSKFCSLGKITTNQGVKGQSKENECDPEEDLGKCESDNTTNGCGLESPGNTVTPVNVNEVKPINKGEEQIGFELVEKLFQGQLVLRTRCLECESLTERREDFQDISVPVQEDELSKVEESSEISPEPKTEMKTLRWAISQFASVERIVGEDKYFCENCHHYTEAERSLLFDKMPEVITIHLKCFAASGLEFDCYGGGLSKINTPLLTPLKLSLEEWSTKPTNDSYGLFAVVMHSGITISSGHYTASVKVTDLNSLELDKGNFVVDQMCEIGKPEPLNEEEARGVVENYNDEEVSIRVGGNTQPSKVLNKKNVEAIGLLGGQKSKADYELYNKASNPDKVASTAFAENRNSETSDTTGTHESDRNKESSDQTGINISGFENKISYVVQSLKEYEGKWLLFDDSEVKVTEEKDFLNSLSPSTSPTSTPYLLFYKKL

Regarding `C#C[C@]1(O)CC[C@@H]2[C@H]3CCC4=CCCC[C@@H]4[C@@H]3CC[C@@]21C`, the result in [1], in [2], in assay [6] and in assay [8] was inactive. The Potency in [3] and in [4] was > 20.6 µM (inactive) each time. Moreover, the Potency entry in assay [5], in [9], in assay [11], in assay [12], in assay [13] and in assay [14] was “inactive” each time. Further, the Potency result in assay [15], in assay [16], in assay [17] and in assay [18] was “inactive” throughout. Moreover, the activity change, negative = inhibition in assay [7] was -4.16% (inactive). For the same molecule, the results for the max response in assay [7] (setting [21]) and in [7] (setting [22]) were -7.9% and -10.1%, respectively. The activity, negative = inhibition was 11.7% (inactive) in assay [10] (parasite line A) and 0.61% (inactive) in assay [10] (parasite line B).
Turning to `NC[C@@H]1O[C@H](O[C@H]2[C@H](O)[C@@H](O[C@H]3[C@H](O)[C@H](N)C[C@H](N)[C@H]3O[C@@H]3O[C@H](CO)[C@@H](O)[C@H](O)[C@@H]3N)O[C@H]2CO)[C@@H](N)[C@H](O)[C@@H]1O`, the call in assay [1] and in assay [6] was inactive. Further, the activity change, negative = inhibition in assay [19] was -6.33% (inactive); in assay [7], -3.71% (inactive). Moreover, the Potency in assay [3] and in assay [4] was > 20.6 µM (inactive) throughout. In addition, the Potency entry in assay [5] was “inactive”. The max response in assay [7] (setting [21]) was -10.9%; in assay [7] (setting [22]) it was -14.4%.
For the molecule `CN1CCN([C@@H](c2ccccc2)c2ccc(Cl)cc2)CC1`, the molecule was classed as inactive in [2], in assay [6] and in assay [8]. The Potency in assay [3] and in [4] was > 20.6 µM (inactive) each time. Besides, the Potency entry in assay [5], in [20], in assay [9], in [11], in [12] and in assay [13] was “inactive” in each case. Also, the Potency result in [14], in [15], in assay [16], in [17] and in [18] was “inactive” in each case. The activity change, negative = inhibition in assay [7] was -3.4% (inactive). The max response is -16% in assay [7] (setting [21]) and -18.7% in [7] (setting [22]). Also, the activity, negative = inhibition in assay [10] (parasite line A) is 1.67% (inactive); in assay [10] (parasite line B), -12.4% (inactive).
Regarding `CN1CCC[C@@H](CC2c3ccccc3Sc3ccccc32)C1`, the figures for the activity change, negative = inhibition in assay [19] and in [7] were -49.6% (active) and -5.3% (inactive), respectively. Besides, the call in [2], in [6] and in assay [8] was inactive. Further, the Potency in assay [3] and in assay [4] was > 20.6 µM (inactive) each time. Also, the Potency entry in assay [5], in [20], in [9], in assay [11], in assay [12] and in [13] was “inactive” each time. Besides, the Potency result in [14], in assay [15], in assay [16], in assay [17] and in assay [18] was “inactive” in each case. Also, the max response in [7] (setting [21]) was -0.662%; in assay [7] (setting [22]), -6.24%. Also, in assay [10] (parasite line A), the activity, negative = inhibition is -16.3% (inactive).
In the case of `C[C@@H](Cc1cccc(C(F)(F)F)c1)NCCOC(=O)c1ccccc1`, the activity change, negative = inhibition is -24.1% (inactive) in assay [19] and -1.81% (inactive) in assay [7]. The Potency in [3] and in assay [4] was > 20.6 µM (inactive) in each case. Moreover, the Potency entry in assay [5] and in assay [20] was “inactive” each time. Further, the values for the max response in assay [7] (setting [21]) and in assay [7] (setting [22]) were -19.2% and -18.4%, respectively.
